The nature of assay [1]: qHTS assay for identifying genotoxic compounds that show differential cytotoxicity against isogenic chicken DT40 cell lines with known DNA damage response pathways - wild type cell line (AID 743012). Further: nearly all actives have a fitted effect of over 60% in size. Further: potency means the concentration at half of the fitted maximal effect. The method, boiled down: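 Viability by ATP luminescence (CellTiter-Glo, 30 min RT) after 40 h compound treatment at 37 C/5% CO2, using 300 parental DNA repair-proficient DT40 cells per well.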
(In general: In qHTS, concentration-response curves come from the screen itself.)

Assay [2] can be described thus: qHTS assay for identifying genotoxic compounds that show differential cytotoxicity against isogenic chicken DT40 cell lines with known DNA damage response pathways - Rev3 mutant cell line (AID 743014). Further: nearly all actives have a fitted effect of over 55% in size. Further: potency means the concentration at half of the fitted maximal effect.
A short description of assay [3]: qHTS assay for identifying genotoxic compounds that show differential cytotoxicity against isogenic chicken DT40 cell lines with known DNA damage response pathways - Rad54/Ku70 mutant cell line (AID 743015). Further: nearly all actives have a fitted effect of over 60% in size. Further: potency means the concentration at half of the fitted maximal effect.
A short description of assay [4]: qHTS assay to identify small molecule antagonists of the androgen receptor (AR) signaling pathway - cell viability counter screen (AID 743033; further: nearly all actives have a fitted effect of over 45% in size; further: potency means the concentration at half of the fitted maximal effect).
The nature of assay [5]: qHTS assay to identify small molecule antagonists of the androgen receptor (AR) signaling pathway using the MDA cell line - cell viability counter screen (AID 743041; further: nearly all actives have a fitted effect of over 45% in size). The method, boiled down: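 Using the breast carcinoma line MDA-kb2 AR-luc, test chemicals were co-incubated with R1881 for 16 h; CellTiter-Fluor reagent, added at 15.5 h, provided a fluorescence measure of live cells.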

Assay [6] has as its target Androgen receptor (Homo sapiens) (UniProt P10275). Briefly: qHTS assay to identify small molecule antagonists of the androgen receptor (AR) signaling pathway using the MDA cell line (AID 743042; further: nearly all actives have a fitted effect of over 55% in size; further: potency means the concentration at half of the fitted maximal effect). The method in brief:
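Antagonist mode: compounds plus R1881 agonist added to MDA-kb2 AR-luc cells, incubated 16 h at 37C. Luciferase reporter luminescence quantified, with multiplexed CellTiter-Fluor readout for cell viability.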

For assay [7] the target is unchanged. Briefly: qHTS assay to identify small molecule agonists of the androgen receptor (AR) signaling pathway using the MDA cell line (AID 743040; further: nearly all actives have a fitted effect of over 20% in size). The method in brief:
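Stable MMTV-luciferase reporter in MDA-kb2 cells; note the promoter carries GR as well as AR response elements. 16 h compound treatment, 37C, 0% CO2; ONE-Glo luminescence endpoint.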

Assay [8] shares this target. Briefly: qHTS assay to identify small molecule antagonists of the androgen receptor (AR) signaling pathway (AID 743035; active means well fitted inhibition curve with a large enough effect in the signal ratio in the repeat runs, not every such curve was filed as active; the % refers to the signal ratio; further: potency means the concentration at half of the fitted maximal effect). The method, boiled down: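 Antagonist mode: AR-bla HEK293 cells co-treated with test compounds and agonist R1881 for 16 h at 37C, 5% CO2. Beta-lactamase activity read as FRET fluorescence after 2 h room-temperature substrate loading.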
Assay [9] has the same target. Briefly: qHTS assay to identify small molecule agonists of the androgen receptor (AR) signaling pathway (AID 743036; active means well fitted activation curve with a large enough effect in the signal ratio in the repeat runs, with a control signal flat, not every such curve was filed as active; the % refers to the signal ratio). The method, boiled down:
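AR-bla HEK293 cells, 2,000/well; 4 h preincubation 37C/5% CO2; compound (DMSO) 16 h at 37C; LiveBLAzer B/G FRET substrate 2 h RT; fluorescence intensity read-out.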

Records with an inconclusive call do not appear. Calls of active or inactive are those of the source. Unless noted, the call rests on the fitted dose curve; in most records, active means well fitted curve in the direction sought with a large enough effect in the repeat runs; inconclusive means weak or mixed curves; inactive means no such curve, though single readings can be large; an effect the other way counts as inactive or inconclusive.

Androgen receptor (Homo sapiens), sequence (P10275 whole entry, looked up): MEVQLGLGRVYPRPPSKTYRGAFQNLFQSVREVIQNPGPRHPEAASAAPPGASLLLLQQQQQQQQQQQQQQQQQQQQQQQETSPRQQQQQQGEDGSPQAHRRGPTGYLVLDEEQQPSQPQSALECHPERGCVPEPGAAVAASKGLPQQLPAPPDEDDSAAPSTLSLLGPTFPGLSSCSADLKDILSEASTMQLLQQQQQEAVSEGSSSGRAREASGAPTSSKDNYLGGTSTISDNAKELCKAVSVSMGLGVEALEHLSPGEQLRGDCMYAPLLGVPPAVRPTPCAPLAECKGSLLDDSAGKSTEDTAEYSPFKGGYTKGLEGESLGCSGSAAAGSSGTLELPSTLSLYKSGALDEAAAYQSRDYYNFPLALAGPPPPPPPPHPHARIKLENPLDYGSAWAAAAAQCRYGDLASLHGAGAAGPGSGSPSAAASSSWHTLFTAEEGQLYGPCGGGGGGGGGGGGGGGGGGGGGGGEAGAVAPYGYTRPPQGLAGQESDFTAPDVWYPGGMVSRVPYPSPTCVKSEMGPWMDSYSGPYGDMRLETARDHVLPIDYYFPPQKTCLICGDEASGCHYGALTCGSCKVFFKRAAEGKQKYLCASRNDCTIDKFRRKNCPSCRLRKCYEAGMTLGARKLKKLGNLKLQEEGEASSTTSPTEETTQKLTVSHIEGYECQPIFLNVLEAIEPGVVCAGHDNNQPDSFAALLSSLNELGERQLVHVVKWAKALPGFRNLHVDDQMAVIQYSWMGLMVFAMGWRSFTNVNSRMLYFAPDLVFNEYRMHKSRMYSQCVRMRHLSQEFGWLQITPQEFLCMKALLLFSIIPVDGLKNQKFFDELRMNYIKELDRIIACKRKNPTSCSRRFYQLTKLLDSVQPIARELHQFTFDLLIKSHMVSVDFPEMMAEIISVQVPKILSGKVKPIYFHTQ

As to `COc1cc([C@@H]2c3cc4c(cc3C(O[C@@H]3O[C@@H]5COC(c6cccs6)O[C@H]5[C@H](O)[C@H]3O)C3COC(=O)[C@@H]32)OCO4)cc(OC)c1O` (some centres not stated), the Potency in assay [1] was 0.0119 µM (active); in assay [2] it was 0.0119 µM (active); in assay [3], 0.0011 µM (active); in assay [4], 0.301 µM (active). In [5], the Potency result is “inactive”.

As to `C=C1C(=C/C=C2\CCC[C@]3(C)[C@@H]([C@H](C)CCCC(C)(C)O)CC[C@@H]23)C[C@@H](O)C[C@@H]1O`, the Potency in [1] is 5.96 µM (active); in [2] it was 11.9 µM (active); in assay [3] it was 10.6 µM (active). The Potency result in assay [4] is “inactive”.

As for `CCCCCCCCCCCCCCCC(=O)OC[C@@H](COP(=O)([O-])OCC[N+](C)(C)C)OC(=O)CCCCCCCCCCCCCCC`, the Potency result in [1], in assay [3], in assay [4] and in assay [6] was “inactive” in each case.

With `CCCCCCCCCCCCCCCC(=O)O[C@@H]1CC(C)=C(/C=C/C(C)=C/C=C/C(C)=C/C=C/C=C(C)/C=C/C=C(C)/C=C/C2=C(C)C[C@@H](OC(=O)CCCCCCCCCCCCCCC)CC2(C)C)C(C)(C)C1`, the Potency entry in [1], in [2], in [3], in assay [4] and in assay [5] was “inactive” in each case.

`O=[N+]([O-])c1c(Cl)cccc1-c1c[nH]cc1Cl`: the Potency is 18.8 µM (active) in assay [1], 23.7 µM (active) in assay [2] and 26.6 µM (active) in [3]. Further, the Potency entry in assay [4] and in [5] was “inactive” throughout.

For the compound `C=C1C(=O)O[C@H]2[C@H]1CC/C(C)=C\CC[C@@]1(C)O[C@@H]21`, the Potency in [1] was 2.98 µM (active); in [2], 2.98 µM (active); in [3], 4.22 µM (active); in [4], 23.9 µM (active); in assay [6] it was 6.68 µM (active). Besides, the Potency entry in [7] was “inactive”.

With `C=CC[C@@H]1/C=C(\C)C[C@H](C)C[C@H](OC)[C@H]2O[C@@](O)(C(=O)C(=O)N3CCCC[C@H]3C(=O)O[C@H](/C(C)=C/[C@@H]3CC[C@@H](O)[C@H](OC)C3)[C@H](C)[C@@H](O)CC1=O)[C@H](C)C[C@@H]2OC`, the Potency in [1] is 5.31 µM (active); in assay [2] it was 4.22 µM (active); in assay [3], 6.68 µM (active); in assay [8] it was 16.9 µM (active). The Potency result in [4], in assay [9], in assay [7] and in assay [6] was “inactive” in each case.

In the case of `O=C(CCCN1CCC(n2c(=S)[nH]c3ccccc32)CC1)c1ccc(F)cc1`, the Potency is 11.9 µM (active) in assay [1], 18.8 µM (active) in assay [2] and 16.8 µM (active) in assay [3].

Turning to `CC[C@@]1(O)C(=O)OCc2c1cc1n(c2=O)Cc2cc3c([N+](=O)[O-])cccc3nc2-1`, the Potency is 0.119 µM (active) in [1], 0.0944 µM (active) in [2] and 0.0841 µM (active) in assay [3]. For the same compound, the Potency entry in assay [4] was “inactive”.

With `CN(C)C(=O)CCSC(SCCC(=O)O)c1cccc(/C=C/c2ccc3ccc(Cl)cc3n2)c1` (configuration not stated), the Potency result in assay [4] and in assay [6] was “inactive” in each case.

As for `O=C(O)CCC/C=C\C[C@@H]1[C@@H](/C=C/[C@@H](O)COc2cccc(Cl)c2)[C@H](O)C[C@@H]1O`, the Potency result in [1], in assay [2], in assay [4], in [8], in assay [9] and in assay [5] was “inactive” each time. Further, the Potency result in assay [6] was “inactive”.

As to `NC(=O)C[C@@H](N)C(=O)O`, the Potency entry in assay [1], in assay [2], in assay [3] and in [5] was “inactive” each time.

Consider `Cc1nnc(C(C)C)n1C1C[C@H]2CC[C@@H](C1)N2CC[C@H](NC(=O)C1CCC(F)(F)CC1)c1ccccc1` (some centres not stated), for which the Potency result in [1], in [2] and in assay [5] was “inactive” each time.

In the case of `COc1ccc2c(c1)OC(C)(C)C(c1ccccc1)C2c1ccc(OCCN2CCCC2)cc1` (configuration not stated), the Potency was 3.76 µM (active) in assay [1], 5.31 µM (active) in [2] and 5.96 µM (active) in [3].

`C#C[C@]1(O)CC[C@H]2[C@@H]3CCC4=CCCC[C@@H]4[C@H]3C(=C)C[C@@]21CC`: the results for the Potency in assay [1], in assay [2] and in [3] were 13.3 µM (active), 15 µM (active) and 21.1 µM (active), respectively. Besides, the Potency entry in [4] and in [5] was “inactive” each time.

In the case of `CCN(CC)CCOc1ccc(-c2nc3cc(Cl)ccc3s2)cc1`, the Potency in [1] is 0.944 µM (active); in assay [2] it was 1.06 µM (active); in [3], 1.06 µM (active); in assay [4], 23.9 µM (active).

Take `CC(CN(C)C)CN1c2ccccc2Sc2ccc(C(F)(F)F)cc21` (configuration not stated): the values for the Potency in [1], in assay [2] and in assay [3] were 5.96 µM (active), 7.5 µM (active) and 9.44 µM (active), respectively. Also, the Potency entry in assay [4] and in [5] was “inactive” each time.

Values taken from PubChem BioAssay (Tox21).
